For one assay, the system named is MCC-13. Nature of the assay: qHTS assay to identify novel small-molecules to repurpose for Merkel cell carcinoma treatment (AID 1296009). Note: nearly all actives have a fitted effect of over 60% in size. The conditions noted are these: MCC and control cell lines, CellTiter-Glo viability, 72 h; series mostly up to 46 µM. Summed up: (§1)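 Cells were treated for 72 hr at 37 degree celsius with compounds in 8- or 11-point dose response. Viability was read by CellTiter-Glo luminescence, normalized to no-cell (cytotoxicity) and DMSO controls.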

In the next assay the test system is MCC-26. The assay is described as above. The conditions noted are these: MCC and control cell lines, CellTiter-Glo viability, 72 h; series mostly up to 46 µM. Summed up: as §1
The test system of the next assay is MKL-2. The assay is described as above. As to conditions: MCC and control cell lines, CellTiter-Glo viability, 72 h; series mostly up to 46 µM. Summed up: as §1
Another assay relates to UISO. Described as above. The conditions noted are these: MCC and control cell lines, CellTiter-Glo viability, 72 h; series mostly up to 46 µM. Summed up:
as §1

In another assay the test system is WaGa. The assay is described as above. The conditions noted are these: MCC and control cell lines, CellTiter-Glo viability, 72 h; series mostly up to 46 µM. Summed up: as §1
The next assay has as its system C33A. Nature of the assay: Primary qHTS to identify gynecologic anti-cancer compounds using libraries of approved drugs and bioactive compounds (AID 1345084). Note: nearly all actives have a fitted effect of over 55% in size. Note: potency is the fitted concentration of half-maximal effect. As to conditions: Gynecologic cancer cell panel viability, ATPlite luminescence, 48 h; series mostly up to 57.5 µM. Summed up: (§2)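 48 h compound exposure at 37 C, 5% CO2; five-point qHTS. ATPlite luminescence readout of cell ATP.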

The test system of the next assay is CAOV3. The description is as above. As to conditions: Gynecologic cancer cell panel viability, ATPlite luminescence, 48 h; series mostly up to 57.5 µM. Summed up:
as §2

For a further assay, the system named is CASKI. The description is as above. The conditions noted are these: Gynecologic cancer cell panel viability, ATPlite luminescence, 48 h; series mostly up to 57.5 µM. Summed up: as §2
The subject of a further assay is Es-2. The description is as above. As to conditions: Gynecologic cancer cell panel viability, ATPlite luminescence, 48 h; series mostly up to 57.5 µM. Summed up:
as §2

The test system of a further assay is HeLa. The assay is described as above. The conditions noted are these: Gynecologic cancer cell panel viability, ATPlite luminescence, 48 h; series mostly up to 57.5 µM. Summed up:
as §2

The subject of another assay is Hek293T. The description is as above. As to conditions: Gynecologic cancer cell panel viability, ATPlite luminescence, 48 h, control line for the selectivity index; series mostly up to 57.5 µM. Summed up:
as §2

Another assay concerns JEG-3. Described as above. The conditions noted are these: Gynecologic cancer cell panel viability, ATPlite luminescence, 48 h; series mostly up to 57.5 µM. Summed up:
as §2

The next assay concerns OV90. The assay is described as above. The conditions noted are these: Gynecologic cancer cell panel viability, ATPlite luminescence, 48 h; series mostly up to 57.5 µM. Summed up:
as §2

The test system of the next assay is PA-1. Described as above. The conditions noted are these: Gynecologic cancer cell panel viability, ATPlite luminescence, 48 h; series mostly up to 57.5 µM. Summed up:
as §2

A further assay concerns SKOV3. Described as above. As to conditions: Gynecologic cancer cell panel viability, ATPlite luminescence, 48 h; series mostly up to 57.5 µM. Summed up: as §2
The next assay has as its system Tov-21-G. The description is as above. The conditions noted are these: Gynecologic cancer cell panel viability, ATPlite luminescence, 48 h; series mostly up to 57.5 µM. Summed up: as §2
Another assay concerns Tov112D. The assay is described as above. The conditions noted are these: Gynecologic cancer cell panel viability, ATPlite luminescence, 48 h; series mostly up to 57.5 µM. Summed up:
as §2

Assay [1] is described as follows: Drug repurposing screens with cells derived from glioblastoma tumor samples (AID 1345199). Note: nearly all actives have a fitted effect of over 40% in size. Note: potency is the fitted concentration of half-maximal effect. The conditions noted are these: GBM patient neurospheres viability, ATP luminescence, 48 h. Summed up: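 Four patient lines of CD133+ GBM neurospheres were screened at several concentrations; hits were retested in those lines plus three slower-growing GBM lines, using 48-hour treatment and ATP-based viability.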

Another assay has as its system NIH3T3. Nature of the assay: qHTS assay to identify novel small-molecules to repurpose for Merkel cell carcinoma treatment (AID 1296009). Note: nearly all actives have a fitted effect of over 60% in size. The conditions noted are these: MCC and control cell lines, CellTiter-Glo viability, 72 h; at 44.8 µM (top of the series) unless noted. Summed up:
as §1

The mark [2] stands for this setting: at 45.9 µM (top of the series), tumour line B.
Setting [3] is: at 45.9 µM (top of the series), tumour line D.
The mark [4] stands for this setting: at 46 µM (top of the series), tumour line A.
Setting [5] is: at 46.1 µM (top of the series), tumour line C.

The structures appear in SMILES notation. Records with an inconclusive call do not appear. Values without a mark were called inactive. Activity calls are given as the source filed them. Calls come from the whole dose curve; as a rule, active = well fitted curve in the direction sought with a large enough effect; inconclusive = small, poorly fitted or top-dose-only effect, or another doubt; inactive = no such curve, though single readings can be large; an effect the other way counts as inactive or inconclusive.
% is set by controls: 0 for no effect and ±100 for the full control effect.

Turning to `Cc1scc2c1N(C(=O)CN1CCN(C)CC1)c1ccccc1NC2=O`, the Potency result in the assay with MCC-13, in the assay on MCC-26, in the assay on MKL-2, in the assay on UISO, in the assay on WaGa and with C33A was “inactive” in each case. The Potency entry in the assay with CAOV3, in the assay on CASKI, in the assay with Es-2, with HeLa, with Hek293T and with JEG-3 was “inactive” each time. For the same compound, the Potency entry in the assay on OV90, in the assay on PA-1, in the assay on SKOV3, in the assay with Tov-21-G and in the assay with Tov112D was “inactive” in each case. Also, the activity, negative = cell killing in [1] (setting [2]) was -11.6%; in assay [1] (setting [3]), 2.13%; in assay [1] (setting [4]) it was -22.7%; in assay [1] (setting [5]), -12.1%.
As to `O=C(O)CCCCCCCC(=O)O`, the Potency entry in the assay with MCC-13, in the assay with MCC-26, in the assay with MKL-2, with UISO, in the assay on WaGa and with C33A was “inactive” in each case. Further, the Potency entry in the assay with CAOV3, in the assay on CASKI, with Es-2, with HeLa, in the assay with Hek293T and with JEG-3 was “inactive” in each case. Further, the Potency entry with OV90, with PA-1, with SKOV3, in the assay with Tov-21-G and in the assay with Tov112D was “inactive” throughout. The compound was classed as inactive in the assay on NIH3T3. In addition, the results for the activity, negative = cell killing in assay [1] (setting [2]), in [1] (setting [3]) and in assay [1] (setting [5]) were -8.57%, -5.03% and -6.63%, respectively.
Regarding `CCN(CC)CCOCCOC(=O)C1(c2ccccc2)CCCC1`, the Potency entry in the assay with MCC-13, in the assay on MCC-26, in the assay on MKL-2, with UISO, in the assay on C33A and with CAOV3 was “inactive” each time. The Potency entry in the assay with CASKI, in the assay on Es-2, in the assay on HeLa, with Hek293T, with JEG-3 and in the assay on OV90 was “inactive” each time. The Potency result with PA-1, in the assay with SKOV3, in the assay with Tov-21-G and with Tov112D was “inactive” each time. Further, in assay [1] (setting [5]), the activity, negative = cell killing is -28.4%. Besides, the Potency in assay [1] (tumour line A) was 2240 nM (active); in assay [1] (tumour line D), 12600 nM (active).
Turning to `CN(C)C(=O)Oc1ccc[n+](C)c1`, the Potency entry in the assay on MCC-13, in the assay on MCC-26, in the assay with MKL-2, in the assay with UISO, in the assay on WaGa and in the assay on C33A was “inactive” in each case. In addition, the Potency result in the assay with CAOV3, in the assay with CASKI, in the assay with Es-2, with HeLa, in the assay with Hek293T and with JEG-3 was “inactive” throughout. For the same compound, the Potency result with OV90, with PA-1, in the assay with SKOV3, in the assay with Tov-21-G and with Tov112D was “inactive” in each case. Further, in the assay on NIH3T3, the compound was classed as inactive. Also, the activity, negative = cell killing was 5.33% in assay [1] (setting [2]), -8.24% in assay [1] (setting [3]), -28.3% in assay [1] (setting [4]) and -15.6% in assay [1] (setting [5]).
As to `N[C@@H](COP(=O)(O)O)C(=O)O`, the Potency result with MCC-13, in the assay on MCC-26, in the assay with MKL-2, with UISO, with WaGa and in the assay with C33A was “inactive” each time. For the same compound, the Potency entry with CAOV3, in the assay with CASKI, in the assay on Es-2, in the assay with HeLa, in the assay on Hek293T and with JEG-3 was “inactive” each time. Further, the Potency entry with OV90, with PA-1, with SKOV3, in the assay on Tov-21-G and in the assay on Tov112D was “inactive” throughout. Moreover, the activity, negative = cell killing was -4.31% in [1] (setting [2]), -5.04% in [1] (setting [3]) and -9.92% in assay [1] (setting [5]).
As for `CSc1ccc(C(=O)c2[nH]c(=O)[nH]c2C)cc1`, the Potency entry in the assay with MCC-13, with MCC-26, in the assay on MKL-2, in the assay with UISO, with WaGa and in the assay with C33A was “inactive” in each case. The Potency entry in the assay with CAOV3, in the assay on CASKI, with Es-2, in the assay on Hek293T, in the assay with JEG-3 and with OV90 was “inactive” in each case. For the same compound, the Potency result in the assay with PA-1, with SKOV3, with Tov-21-G and in the assay on Tov112D was “inactive” in each case. For the same compound, the call with NIH3T3 was inactive. The Potency in the assay with HeLa was 2000 nM (active). Besides, the activity, negative = cell killing in assay [1] (setting [2]) is -10.8%; in [1] (setting [3]), -20.6%; in assay [1] (setting [5]), -21.1%.

The values are drawn from PubChem BioAssay (NCATS).
